Compound activity (PubChem BioAssay)
Rows were chosen to be rich in hits. Some 2.4% of all compounds tested hit in one or more screens of this group.
FEN1 inh-1: blocks human flap endonuclease 1. Potency, µM (doses to about 114 µM), inactives show top-dose activity change, negative = inhibition, most hits filed as inhibitors. hit rate 0.35% among 390,000. Recombinant FEN1 flap cleavage, fluorescence, 15 min. P39748; further: on the % scale 0 is the no-effect control and ±100 the full control effect; nearly all actives have a fitted effect of over 65% in size
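Reaction started by adding substrate (50 nM final) to 10 nM enzyme after 15 min room-temperature compound preincubation. Reads at 0 and 15 min, with data normalized and fitted to a four-parameter Hill equation.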
Pol kappa inh-1: DNA polymerase kappa (human) inhibition; Q9UBT6; purified Pol kappa, fluorescent DNA synthesis assay, 10 min; Potency, µM (series often up to 107 µM), for the others: at the highest dose activity, negative = inhibition, most hits filed as inhibitors; hit rate 0.53% among 400,000; AID 588579; further: on the % scale 0 is the no-effect control and ±100 the full control effect
Target sequence (Q9UBT6 whole entry, looked up): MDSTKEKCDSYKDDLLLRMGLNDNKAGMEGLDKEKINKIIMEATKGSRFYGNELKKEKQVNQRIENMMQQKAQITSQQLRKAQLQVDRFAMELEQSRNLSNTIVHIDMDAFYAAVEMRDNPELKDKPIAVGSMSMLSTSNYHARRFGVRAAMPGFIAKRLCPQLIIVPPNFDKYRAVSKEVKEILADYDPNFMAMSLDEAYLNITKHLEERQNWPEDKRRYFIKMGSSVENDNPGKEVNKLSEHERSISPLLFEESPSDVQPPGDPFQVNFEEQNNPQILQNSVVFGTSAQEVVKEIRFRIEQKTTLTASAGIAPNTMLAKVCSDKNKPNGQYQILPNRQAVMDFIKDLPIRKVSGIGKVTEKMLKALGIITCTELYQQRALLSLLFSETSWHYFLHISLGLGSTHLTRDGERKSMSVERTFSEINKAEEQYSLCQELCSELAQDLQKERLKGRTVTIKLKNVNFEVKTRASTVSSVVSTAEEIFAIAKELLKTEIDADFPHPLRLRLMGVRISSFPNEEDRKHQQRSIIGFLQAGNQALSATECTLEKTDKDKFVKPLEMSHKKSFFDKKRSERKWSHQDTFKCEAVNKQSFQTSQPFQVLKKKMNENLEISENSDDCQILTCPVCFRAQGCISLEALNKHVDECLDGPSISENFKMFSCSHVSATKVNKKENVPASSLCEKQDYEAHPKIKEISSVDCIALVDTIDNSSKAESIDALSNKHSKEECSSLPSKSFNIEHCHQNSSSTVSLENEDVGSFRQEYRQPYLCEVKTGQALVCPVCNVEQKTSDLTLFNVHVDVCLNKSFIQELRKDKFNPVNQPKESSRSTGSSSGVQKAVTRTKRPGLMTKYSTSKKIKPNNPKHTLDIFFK
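Activity was followed as the change in fluorescence between reads at 0 and 10 min after starting the reaction with 50 nM substrate. Beforehand, 10 nM polymerase had been preincubated with compound for 15 min at room temperature.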
WRN helicase inh-1: inhibitors of human WRN helicase; hit rate 0.46% among 360,000; WRN helicase unwinding, fluorescent forked duplex, kinetic; AID 651768; Q14191; Potency, µM (series often up to 114 µM), for inactives: at the top dose activity change, negative = inhibition, hits mostly inhibitors; further: on the % scale 0 is the no-effect control and ±100 the full control effect; nearly all actives have a fitted effect of over 55% in size
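WRN at 20 nM final preincubated with compound 15 min at room temperature; reaction started with 100 nM fluorophore/quencher forked duplex oligonucleotide and 2 mM ATP final. Unwinding followed kinetically by red fluorescence (ex 525, em 598 nm).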
Pol beta inh: DNA polymerase beta (human) inhibition | hit rate 1.3% among 340,000 | AID 485314 | Pol beta primer extension/strand displacement, fluorescence kinetic | Potency, µM (series often up to 114 µM), inactives show at the highest dose activity change, negative = inhibition, hits mostly inhibitors; further: on the % scale 0 is the no-effect control and ±100 the full control effect
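Enzyme-only controls used 10 nM Pol beta; buffer lacking enzyme served as negative control. Compound preincubated 15 min, then 50 nM substrate added; 0 and 10 min reads at room temperature.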
Pol eta inh-1: inhibitors of human DNA polymerase eta; Q9Y253; recombinant Pol eta, fluorescent DNA replication assay; Potency, µM (titrated, usually from 114 µM), for the others: at the top dose activity change, negative = inhibition, actives largely listed as inhibitors; hit rate 1.2% among 390,000; further: on the % scale 0 is the no-effect control and ±100 the full control effect
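Pol eta at 10 nM preincubated with compounds 15 min at room temperature; reaction started with fluorescent substrate (50 nM final) and read kinetically at 0 and 10 min.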
Pol iota inh: inhibitors of human DNA polymerase iota; Potency, µM (series often up to 115 µM), for inactives: at the highest dose activity, negative = inhibition, most hits filed as inhibitors; AID 588590; Q9UNA4; Pol iota fluorescent replication assay, 10 min; hit rate 1% among 390,000
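Fluorescent replication assay read twice, at 0 min and 10 min after adding 50 nM (final) substrate. Enzyme (10 nM) and compounds were first incubated 15 min at room temperature; enzyme-free buffer wells were negative controls.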
Pol kappa inh-2: Pol kappa (human) inhibition, cherry-pick confirmation; shares compounds with Pol eta inh-1; purified Pol-kappa, fluorescent strand-displacement substrate; Potency, µM, usual class: inhibitors; hit rate 76% among 920; AID 720501
Pol eta inh-2: Pol eta (human) inhibition, cherry-pick confirmation; shares compounds with Pol eta inh-1; Pol eta primer extension, TAMRA/BHQ fluorescence, 10 min; Potency, µM, hits mostly inhibitors; hit rate 64% among 2,600
FEN1 inh-2: confirmation of human FEN1 inhibitors; hit rate 79% among 880; FEN1 flap cleavage, TAMRA/BHQ2 fluorogenic DNA substrate; shares compounds with FEN1 inh-1; Potency, µM, most hits filed as inhibitors; AID 720498; further: nearly all actives have a fitted effect of over 60% in size
WRN helicase inh-2: confirmation of human WRN helicase inhibitors; shares compounds with WRN helicase inh-1; WRN helicase DNA unwinding, fluorescence kinetic; Potency, µM (highest dose often 57.1 µM), for the others: top-dose activity, negative = inhibition, hits mostly inhibitors; hit rate 63% among 610; AID 720497; further: nearly all actives have a fitted effect of over 65% in size
TO displacement: binds DNA, flagged in WRN inhibitor counterscreen | hit rate 10% among 610 | shares compounds with WRN helicase inh-1 | Potency, µM (series often up to 57.1 µM), for the others: at the highest dose activity change, negative = inhibition, usual class: inhibitors | thiazole orange DNA binding displacement, fluorescence;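 further: drop in dye fluorescence marks compound binding to DNA; on the % scale 0 is the no-effect control and ±100 the full control effect; nearly all actives have a fitted effect of over 60% in size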
BLM helicase inh: counter-screen for WRN helicase inhibitors: human BLM helicase inhibition; AID 720503; hit rate 60% among 610; Recombinant BLM helicase DNA unwinding, red fluorescence; Potency, µM (highest dose often 57.1 µM), for inactives: at the top dose activity change, negative = inhibition, most hits filed as inhibitors; shares compounds with WRN helicase inh-1; further: nearly all actives have a fitted effect of over 60% in size
Numbers without * were called inactive; i = inactive; u = inconclusive; x = not tested or not shown; [ ] = remark or other dose. The call rests on the fitted dose curve; in most records, active means well fitted curve in the direction sought with a large enough effect; inconclusive means small, poorly fitted or top-dose-only effect, or another doubt; inactive means no such curve, though single readings can be large; an effect the other way counts as inactive or inconclusive. Potency means the concentration at half of the fitted maximal effect.

SMILES	FEN1 inh-1	Pol kappa inh-1	WRN helicase inh-1	Pol beta inh	Pol eta inh-1	Pol iota inh	Pol eta inh-2	WRN helicase inh-2	TO displacement	BLM helicase inh	others
O=C(O)CN1C(=O)/C(=C\C(Br)=C\c2ccccc2)SC1=S	u	u	u	u	8.9µM*	u	24*	22µM*	-7%	22µM*
O=C(Nc1ncnc2sc3c(c12)CCCC3)c1ccncc1	-2%	9%	1%	8%	-20%	36%	x	x	x	x
CC1CCN(c2cc3c(cc2F)c(=O)c(S(=O)(=O)c2ccc(Cl)cc2)cn3C)CC1	-11%	-12%	x	u	1%	-4%	x	x	x	x
CCC(=O)Oc1ccc(-c2nc3ccccc3c(=O)o2)cc1	4%	0%	x	18%	15%	17%	x	x	x	x
Cc1ccc(-c2csc(NC(=O)/C=C/c3ccco3)c2C(=O)O)cc1	-30%	50µM*	40µM*	28µM*	28µM*	u	u	u	-12%	u
O=C(CCN1C(=O)/C(=C\c2cccs2)SC1=S)Nc1ccc(C(=O)O)cc1	u	u	1%[11.6 µM]	88%	56µM*	u	u	x	x	x	FEN1 inh-2=67*
O=C(Nc1ccc(S(=O)(=O)O)cc1)c1ccc2c(c1)S(=O)(=O)c1ccccc1C2=O	45µM*	-3%	-18%	x	28µM*	8%	67*	x	x	x	FEN1 inh-2=76*
CCN1CCN(c2cccc(Nc3nn4c(=O)c5ccccc5nc4s3)c2)CC1	x	x	x	x	x	x	x	x	x	x	FEN1 inh-2=u
S=c1[nH]nc(-c2ccncc2)n1Cc1ccco1	-16%	3%	5%	7%	-12%	-1%	x	x	x	x
CC[N+](CC)(CC)CCCCOc1ccc2c(c1)C(=O)c1cc(OCCCC[N+](CC)(CC)CC)ccc1-2	13µM*	-27%	50µM*	-102%	u	u	u	x	x	x	FEN1 inh-2=21*
O=c1cc(-c2ccc(O)c(-c3c(O)cc(O)c4c(=O)cc(-c5ccc(O)cc5)oc34)c2)oc2cc(O)cc(O)c12	45µM*	79µM*	u	-22%	18µM*	32µM*	34*	x	x	x	FEN1 inh-2=48*
Cc1ccc(C=Nc2ccccc2C(N)=O)o1	40%	4%	-16%	40%	-18%	-2%	x	x	x	x
CC1=NNC(=O)/C1=C\c1cn(-c2ccccc2)nc1-c1cccs1	-24%	-9%	-9%	18%	-16%	u	x	x	x	x
O=C(c1ccccc1)c1ccc2nc(-c3ccco3)c(-c3ccco3)nc2c1	u	25µM*	16µM*	8.9µM*	13µM*	4µM*	u	15µM*	24µM*	8.6µM*	Pol kappa inh-2=u
COc1ccc(OC)c(Nc2nc(NCCO)c3ccccc3n2)c1	u	-12%	-27%[57.1 µM]	u	u	20%	x	x	x	x	FEN1 inh-2=u
COc1ccc(OC)c2c(=O)cc(C(=O)O)[nH]c12	1%	-1%	-26%	-26%	-10%	159%	x	x	x	x
